# Cruzain inh noDet: blocks cruzain activity in detergent-free assay; purified cruzain, Z-FR-AMC fluorescence, no detergent; Potency, µM, without a hit: max response, negative = inhibition, usual class: inhibitors; AID 1476; 2.3% of 200,000 active; P25779;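 also: plate controls were enzyme without inhibitor for no effect and buffer without enzyme for full effect; nearly all actives have a fitted effect of over 40% in size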
# Target sequence (P25779 123-467 limits assumed): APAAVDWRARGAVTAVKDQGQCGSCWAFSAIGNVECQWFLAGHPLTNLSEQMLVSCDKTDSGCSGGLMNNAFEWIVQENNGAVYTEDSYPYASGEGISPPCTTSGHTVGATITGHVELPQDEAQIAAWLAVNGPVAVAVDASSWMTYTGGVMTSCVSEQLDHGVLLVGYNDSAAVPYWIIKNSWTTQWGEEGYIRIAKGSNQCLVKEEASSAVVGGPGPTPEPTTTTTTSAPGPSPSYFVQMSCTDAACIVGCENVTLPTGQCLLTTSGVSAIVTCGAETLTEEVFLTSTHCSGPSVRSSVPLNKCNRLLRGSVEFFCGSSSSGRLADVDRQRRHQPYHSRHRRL
#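 Purified cruzain at 1.5 nM, pre-incubated 15 min with compound at room temperature in 100 mM sodium acetate pH 5.5, 5 mM DTT, 0.00005% Triton X-100. Reaction started with 2 uM Z-FR-AMC; AMC fluorescence increase over 60 s gives rate.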
# Cruzain Triton: inhibitors of Trypanosoma cruzi cruzain with detergent. P25779. purified cruzain, Z-FR-AMC fluorescence, 0.01% Triton. Potency, µM, without a hit: max response, negative = inhibition, actives largely listed as inhibitors. 0.43% of 200,000 active. AID 1478;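 also: plate controls were neutral wells for no effect and buffer without enzyme for full effect; nearly all actives have a fitted effect of over 40% in size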
#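 Sodium acetate buffer (100 mM, pH 5.5) containing 5 mM DTT and 0.01% Triton X-100 hosted 1.5 nM cruzain and test compound for 15 min at room temperature. Cleavage of 2 uM Z-FR-AMC was then tracked by fluorescence.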
# Papain inh: blocks papain protease activity, flagging nonselective cruzain hits; shares compounds with Cruzain Triton; purified papain, Z-FR-AMC fluorescence cleavage; Potency, µM, inactives show max response, negative = inhibition, hits mostly inhibitors; 41% of 410 active; AID 2161;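 also: 0% = no-compound wells and -100% = no-enzyme wells; nearly all actives have a fitted effect of over 35% in size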
# Target sequence (P00784 whole entry, looked up): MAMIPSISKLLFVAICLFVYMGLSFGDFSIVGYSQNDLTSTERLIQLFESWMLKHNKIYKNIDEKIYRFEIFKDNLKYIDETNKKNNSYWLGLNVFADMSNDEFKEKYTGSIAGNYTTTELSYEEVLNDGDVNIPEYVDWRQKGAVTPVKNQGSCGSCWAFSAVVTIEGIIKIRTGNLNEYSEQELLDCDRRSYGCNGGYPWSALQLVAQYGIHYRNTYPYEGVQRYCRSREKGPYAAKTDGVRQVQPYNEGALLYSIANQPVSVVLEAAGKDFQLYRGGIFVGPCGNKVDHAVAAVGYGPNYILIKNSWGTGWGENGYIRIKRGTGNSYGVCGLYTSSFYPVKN
# * hit, by the source's call; ? = inconclusive; nt = no result given. This is a sample that favours compounds with a hit; in the whole collection about 2.4% have one here. Calls follow the shape of the dose curve; as a rule, active = well fitted curve in the direction sought with a large enough effect; inconclusive = small, poorly fitted or top-dose-only effect, or another doubt; inactive = no such curve, though single readings can be large; an effect the other way counts as inactive or inconclusive. Potency is read from the fitted curve at half-maximal effect.
SMILES,Cruzain inh noDet,Cruzain Triton,Papain inh
Cc1csc2nc(COc3cccc(NC(=O)c4ccccc4F)c3)cc(=O)n12,-8.9%,-1.4%,nt
CCCCCCSc1nc(N)c2c3c(sc2n1)CCCC3C (configuration not stated),-26.2%,-4.7%,nt
Cc1cccc(C)c1N=C1NN=C(c2ccccc2F)CS1,?,-6.2%,nt
CCOc1ccc(C(=O)N/N=C/c2ccccc2[N+](=O)[O-])cc1,-17.5%,-7.0%,nt
CC1=C(C(=O)Nc2ccccc2)C(c2ccco2)C(C#N)=C(SCC(=O)OC(C)C)N1 (configuration not stated),-8.6%,-8.9%,nt
CCOc1nc(NC2CCCCC2)nc(NC(C)(C)C)n1,-8.9%,-9.7%,nt
COc1cccc(OCCn2cc(/C=N/NC(=O)c3ccncc3)c3ccccc32)c1,?,-11.3%,nt
COc1ccccc1-c1nccc(N2CCN(C)CC2)n1,-14.6%,0.9%,nt
COc1ccc(N/C(N)=N/c2nc(CSc3ccc(Cl)cc3)cc(=O)[nH]2)cc1,-18.0%,-5.5%,nt
CCN(CC)CCCC(C)n1c(-c2ccccc2)nc2c(NCCO)nc(C)nc21 (configuration not stated),-1.7%,1.0%,nt
COc1ccc(OC)c(CCNC(=O)c2c(C)nn(-c3ccc(F)cc3)c2-n2cccc2)c1,29.8%,-7.1%,nt
CCOC(=O)c1c(NC(=O)c2cc(-c3ccc(Cl)s3)nc3ccccc23)sc(C(N)=O)c1C,-6.7%,0.7%,nt
COC(=O)c1c(SCC(=O)Nc2cccc(Cl)c2C)[nH]c2ccccc2c1=O,-12.5%,0.2%,nt
Cc1cc(N2CCCCC2)nc2ccc(NC(=O)CCC(=O)N3CCN(c4cccc(Cl)c4)CC3)cc12,?,15.8µM*,nt
CCc1c2c(nc3ccc(OC)cc13)OC(C)C2 (configuration not stated),-1.7%,-0.8%,nt
Cc1cc(=O)oc2c(CN(CC(C)C)CC(C)C)c(O)ccc12,?,25.1µM*,nt
Cc1cccc(C2=NN(c3ccccc3)[C@@H](C(=O)N3CCOC3=O)[C@@H]2C)c1,0.5%,-0.2%,nt
CCNc1nc(C#N)nc(NCC)n1,nt,nt,-7.8%
O=C(Nc1cccc(Cl)c1N1CCCCC1)c1ccc(N2CCOCC2)c([N+](=O)[O-])c1,-2.1%,-7.1%,nt
COc1ccc(NC(=O)CSc2nc(-c3ccccc3)cc(-c3cc(OC)c(OC)c(OC)c3)c2C#N)c(OC)c1,-3.4%,-1.4%,nt
COc1cccc(Cn2cnc3c(NS(=O)(=O)c4cc(Cl)ccc4Cl)c(C)c(C)cc32)c1,?,-6.2%,nt
COC(=O)CC[C@@H](C)C1CC[C@H]2[C@H]3CC[C@H]4C[C@@H]5CCC4(C)[C@@]3(O5)[C@@H](Br)[C@@H](Br)[C@@]12C (some centres not stated),-14.0%,-2.5%,nt
CCOc1ccccc1OCCCn1c(-c2ccc(Cl)cc2)nc2ccccc2c1=O,-14.0%,-0.4%,nt
CN(Cc1cccc2ccccc12)Cc1cccc2ccccc12,-3.0%,-0.5%,nt
CCN(CC)c1nc(C#N)nc(N(CC)CC)n1,15.8µM*,12.6µM*,5.01µM*
SMILES,Cruzain inh noDet,Cruzain Triton,Papain inh
C#CCn1c(=NC(=O)c2ccc(Br)s2)sc2cc(NC(C)=O)ccc21,-18.1%,-11.8%,nt
Cn1nnnc1SCCCNCc1ccc(-c2ccc(F)c(Cl)c2)o1,-15.5%,-3.0%,nt
CC(C)CC(NC(=O)C1CCCN1C(=O)OC(C)(C)C)C(=O)NCC(N)=O (configuration not stated),-5.0%,1.6%,nt
CCC(C)(C)C1CCc2c(sc(N)c2C(N)=O)C1 (configuration not stated),?,-24.8%,nt
CCc1cc2c(=O)[nH]c(Cc3ccccc3)nc2s1,?,-2.4%,nt
Cc1oc(-c2ccc(C(=O)NCc3ccccc3)cc2)nc1CS(=O)(=O)c1ccccc1,?,-5.9%,nt
Cc1cc2ccccc2n1CCNC(=O)C1CCCCC1,0.3%,-4.5%,nt
CC(C)[C@H](NC(=O)OC(C)(C)C)c1nnc(S(=O)(=O)Cc2c(F)cccc2Cl)o1,5.01µM*,3.55µM*,nt
Cc1ccc(-c2csc(N(CC3CCCO3)C(=O)c3ccco3)n2)cc1 (configuration not stated),10.5%,-7.4%,nt
Cc1ccc2nc(-c3ccc(NC(=O)COC(=O)c4ccc([N+](=O)[O-])o4)cc3)sc2c1,15.8µM*,-5.8%,nt
COc1ccc(C(CNC(=O)COc2ccc(Cl)c(C)c2)N2CCOCC2)cc1 (configuration not stated),0.9%,-2.3%,nt
O=C(CNC(=O)/C(=C\c1ccccc1)NC(=O)c1ccc(Br)cc1)OCc1ccccc1,-9.9%,-29.7%,nt
N#Cc1nc(Nc2ccc3ccccc3c2)nc(NC2CCCC2)n1,nt,nt,2µM*
N#Cc1nc(Nc2cc(F)cc(F)c2)nc(NC2CCCC2)n1,nt,nt,0.316µM*
CN(C)S(=O)(=O)c1ccc(C(=O)Nc2ccc(-n3nncc3-c3ccccc3)cc2)cc1,-15.9%,-0.3%,nt
CC1CCN(C2=C(NS(=O)(=O)c3ccc(Cl)cc3)C(=O)c3ccccc3C2=O)CC1,-17.5%,-5.9%,nt
CNS(=O)(=O)c1cn(CC(=O)N2CCN(c3ccccc3F)CC2)cc1S(=O)(=O)NC,0.4%,-2.0%,nt
Cc1nn(C)c2c1c(C(F)(F)F)cc(=O)n2CC(=O)Nc1ccc(F)cc1F,-3.3%,7.4%,nt
O=c1c2ccccc2sc2nc(C3CCCCC3)n(Cc3ccco3)c(=O)c12,-22.3%,15.8µM*,-14.0%
COc1ccc(/C=C/C(=O)Nc2ccc(-n3nncc3-c3ccc(OC)c(OC)c3)cc2)cc1OC,?,-14.7%,nt
CCOC(=O)c1c(NC(=O)C2c3ccccc3Oc3ccccc32)sc2c1CCC(CC)C2 (configuration not stated),14.2%,-0.7%,nt
O=C(CNC(=O)c1ccccc1)OC(C(=O)Nc1cc(C(F)(F)F)ccc1Cl)c1ccccc1 (configuration not stated),10µM*,7.08µM*,-17.2%
Cc1cc(OCC(=O)Nc2ccc(N3CCCC3)cc2)cc(C)c1Cl,3.98µM*,?,3.3%
COc1ccc(-c2csc(N(CC3CCCO3)C(=O)c3ccc(C)cc3)n2)cc1 (configuration not stated),20µM*,-3.9%,nt
C=C(C)Cn1c(SCC#N)nc2ccccc2c1=O,-10.8%,1.5%,nt
SMILES,Cruzain inh noDet,Cruzain Triton,Papain inh
Cc1ccc(N(CC(O)Cn2c3ccccc3c3ccccc32)S(=O)(=O)c2ccc(F)cc2)cc1 (configuration not stated),8.2%,11.4%,nt
COc1cccc(C(=O)/C=C/c2ccc(N3CCCCC3)c([N+](=O)[O-])c2)c1,6.3%,-4.8%,nt
CN(C)c1cccc2c(C=C(C#N)C#N)ccc(N(C)C)c12,20µM*,20µM*,nt
COc1ccc(C2=NN(CC(=O)NCCCN(C)c3ccccc3)C(=O)CC2)cc1,2.2%,-4.7%,nt
Cc1c(Cl)cccc1NC(=O)CCn1cnnn1,6.6%,1.1%,nt
COc1ccc(NC(=O)CN2C(=O)CCc3cc(S(=O)(=O)N4CCOCC4)ccc32)c(OC)c1,11.0%,1.5%,nt
COc1ccc2cc3cc(C(=O)NCCCN4CCOCC4)oc3nc2c1,?,31.6µM*,15.8µM*
COc1ccc(COc2cc(-c3cccc(OC)c3)nc3ccc(NC(=O)c4ccc(N(C)C)cc4)cc23)cc1,6.31µM*,-2.5%,nt
C[C@H](CCC(=O)O)[C@H]1CC[C@@H]2[C@@H]3[C@@H](O)C[C@H]4C[C@@H](O)CC[C@@]4(C)[C@H]3CC[C@@]21C,?,-7.0%,4.1%
CCn1c(=O)c2sccc2n2c(CCCC(=O)N3CCN(c4ccc(F)cc4)CC3)nnc12,3.5%,2.5%,nt
COc1ccc(CNC(=O)CN2C(=O)CSc3ccc(S(=O)(=O)N4CCCC4)cc32)cc1,-8.7%,-1.1%,nt
CCOC(=O)c1cc2c(=O)n3ccccc3nc2n(Cc2ccco2)c1=NC(=O)c1cccnc1,-3.9%,15.8µM*,-58.0%
O=C(Nc1nnc(SCC(=O)N2CCOCC2)s1)c1ccccc1Cl,-8.7%,-5.2%,nt
Cc1cccc(C)c1OCCCn1c(CCNC(=O)C2CCCCC2)nc2ccccc21,6.6%,3.55µM*,-20.6%
N#Cc1nc(Nc2cccc(F)c2)nc(NC2CCCC2)n1,nt,nt,0.316µM*
CN1C(=O)/C(=C2\SC(=S)N(CC3CCCO3)C2=O)c2ccccc21 (configuration not stated),0.4%,0.3%,nt
CC(C)(C)C1CCc2c(sc(N)c2C(N)=O)C1 (configuration not stated),25.1µM*,-14.7%,nt
Cc1c2oc3c(C)ccc(C(=O)N[C@@H]4C(=O)N[C@@H](C(C)C)C(=O)N5CCC[C@@H]5C(=O)N(C)CC(=O)N(C)[C@@H](C(C)C)C(=O)O[C@H]4C)c3nc-2c(C(=O)N[C@@H]2C(=O)N[C@@H](C(C)C)C(=O)N3CCC[C@@H]3C(=O)N(C)CC(=O)N(C)[C@@H](C(C)C)C(=O)O[C@H]2C)c(N)c1=O,?,-1.6%,nt

# High-throughput results deposited in PubChem by National Center for Advancing Translational Sciences (NCATS).
